Where “and” joins values, the source holds several entries; their conditions need not be identical. Identical values can stand only once. About 83,000 compounds went through this panel and 20% of them were active in at least one assay; those are over-represented in the sample as a whole.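 Percent growth is the endpoint: 0 to 100 indicates growth inhibition (40 means 60% inhibition), 0 means no net growth, and negative values indicate cell death.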 A structure can be active in one record and inactive in another. Calls of active or inactive are those of the source. How the source made its calls: active means growth percent below 10; inactive means the rest.
How the values were obtained:
Assay in all cases: NCI-60 one-dose screen, 48 h (100 = growth as untreated, 0 = no growth, -100 = all killed)
Conditions in all cases: 10 µM unless noted
NCI-H23 lung = tested on: NCI-H23 lung
NCI-H226 lung = tested on: NCI-H226 lung
NCI-H322M lung = tested on: NCI-H322M lung
HOP-62 NSCLC = tested on: HOP-62 NSCLC
NCI-H460 lung = tested on: NCI-H460 lung
HOP-92 NSCLC = tested on: HOP-92 NSCLC
786-0 renal = tested on: 786-0 renal
COLO 205 colon = tested on: COLO 205 colon
DU-145 prostate = tested on: DU-145 prostate
K-562 leukemia = tested on: K-562 leukemia
MALME-3M melanoma = tested on: MALME-3M melanoma
MDA-MB-231 breast = tested on: MDA-MB-231 breast
RXF 393 renal = tested on: RXF 393 renal
SF-268 CNS = tested on: SF-268 CNS
SF-295 CNS = tested on: SF-295 CNS
SF-539 CNS = tested on: SF-539 CNS
UACC-257 melanoma = tested on: UACC-257 melanoma
M14 melanoma = tested on: M14 melanoma
NCI-H522 lung = tested on: NCI-H522 lung
A549/ATCC NSCLC = tested on: A549/ATCC NSCLC

OC1CCC(Oc2cccc3cnc(Nc4ccc5nc[nH]c5c4)nc23)CC1 (stereo not drawn)
growth (NCI-H23 lung): -21.5% (active) and 25.5% (inactive)
growth (NCI-H226 lung): 9.66% (active) and 31.6% (inactive)
growth (NCI-H322M lung): 12.2% (inactive) and 50.6% (inactive)
growth (HOP-62 NSCLC): -24.5% (active) and 5.23% (active)
growth (NCI-H460 lung): 4.89% (active) and 25.8% (inactive)
growth (HOP-92 NSCLC): 14.2% (inactive) and 40.3% (inactive)
growth (786-0 renal): 15.5% (inactive) and 38.8% (inactive)
growth (COLO 205 colon): -30.1% (active) and 34.8% (inactive)
growth (DU-145 prostate): 13.2% (inactive) and 48% (inactive)
growth (K-562 leukemia): 9.4% (active) and 54% (inactive)
growth (MALME-3M melanoma): -8.81% (active) and 86.7% (inactive)
growth (MDA-MB-231 breast): 2.87% (active) and 44.5% (inactive)
growth (RXF 393 renal): -16.8% (active) and 23% (inactive)
growth (SF-268 CNS): 1.49% (active) and 45.4% (inactive)
growth (SF-295 CNS): 13.1% (inactive) and 62.2% (inactive)
growth (SF-539 CNS): -34.1% (active) and 32% (inactive)
growth (UACC-257 melanoma): -24.7% (active) and 44.8% (inactive)
growth (M14 melanoma): -9.41% (active) and 49.1% (inactive)

Nc1ncnc2c1ncn2C1CC(O)C(CO)O1 (stereo not drawn)
growth (NCI-H23 lung): 106% (inactive) and 112% (inactive)
growth (NCI-H226 lung): 101% (inactive) and 105% (inactive)
growth (NCI-H322M lung): 155% (inactive) and 112% (inactive)
growth (HOP-62 NSCLC): 109% (inactive) and 105% (inactive)
growth (NCI-H460 lung): 102% (inactive) and 124% (inactive)
growth (NCI-H522 lung): 142% (inactive) and 100% (inactive)
growth (A549/ATCC NSCLC): 101% (inactive)
growth (786-0 renal): 101% (inactive) and 105% (inactive)
growth (COLO 205 colon): 116% (inactive) and 107% (inactive)
growth (DU-145 prostate): 125% (inactive) and 118% (inactive)
growth (K-562 leukemia): 116% (inactive) and 96.6% (inactive)
growth (MALME-3M melanoma): 220% (inactive) and 110% (inactive)
growth (MDA-MB-231 breast): 112% (inactive) and 119% (inactive)
growth (RXF 393 renal): 109% (inactive)
growth (SF-268 CNS): 116% (inactive) and 107% (inactive)
growth (SF-295 CNS): 82.6% (inactive) and 95% (inactive)
growth (SF-539 CNS): 89.6% (inactive) and 121% (inactive)
growth (UACC-257 melanoma): 102% (inactive)
growth (M14 melanoma): 113% (inactive) and 103% (inactive)

Nc1cc2c(cc1N)-c1ccccc1C2
growth (NCI-H23 lung): 93.1% (inactive) and 88.3% (inactive)
growth (NCI-H226 lung): 84.3% (inactive) and 88.4% (inactive)
growth (NCI-H322M lung): 85.4% (inactive) and 95% (inactive)
growth (HOP-62 NSCLC): 96.6% (inactive) and 104% (inactive)
growth (NCI-H460 lung): 103% (inactive) and 101% (inactive)
growth (HOP-92 NSCLC): 84.3% (inactive)
growth (NCI-H522 lung): 15.9% (inactive) and 52.2% (inactive)
growth (786-0 renal): 89.3% (inactive) and 99.6% (inactive)
growth (COLO 205 colon): 94.8% (inactive) and 93.1% (inactive)
growth (DU-145 prostate): 104% (inactive) and 106% (inactive)
growth (K-562 leukemia): 79.4% (inactive) and 87% (inactive)
growth (MALME-3M melanoma): 76.5% (inactive) and 103% (inactive)
growth (MDA-MB-231 breast): 64.7% (inactive) and 97% (inactive)
growth (RXF 393 renal): 88.2% (inactive) and 96.4% (inactive)
growth (SF-268 CNS): 86.8% (inactive) and 92.6% (inactive)
growth (SF-295 CNS): 156% (inactive) and 98.8% (inactive)
growth (SF-539 CNS): 74.9% (inactive) and 92.5% (inactive)
growth (UACC-257 melanoma): 101% (inactive) and 98.1% (inactive)
growth (M14 melanoma): 97.1% (inactive) and 109% (inactive)

CCCCOc1cc(C(=O)NCCN(CC)CC)c2ccccc2n1
growth (NCI-H23 lung): 88.7% (inactive) and 106% (inactive)
growth (NCI-H226 lung): 94.5% (inactive) and 105% (inactive)
growth (NCI-H322M lung): 100% (inactive) and 94.7% (inactive)
growth (HOP-62 NSCLC): 99.4% (inactive) and 102% (inactive)
growth (NCI-H460 lung): 110% (inactive) and 103% (inactive)
growth (HOP-92 NSCLC): 45.8% (inactive) and 51.7% (inactive)
growth (NCI-H522 lung): 103% (inactive)
growth (786-0 renal): 90.6% (inactive) and 99.9% (inactive)
growth (COLO 205 colon): 89.6% (inactive) and 93.1% (inactive)
growth (DU-145 prostate): 109% (inactive) and 106% (inactive)
growth (K-562 leukemia): 92.4% (inactive) and 104% (inactive)
growth (MALME-3M melanoma): 93% (inactive) and 106% (inactive)
growth (MDA-MB-231 breast): 86.5% (inactive) and 96.9% (inactive)
growth (RXF 393 renal): 80.7% (inactive) and 94% (inactive)
growth (SF-268 CNS): 103% (inactive) and 101% (inactive)
growth (SF-295 CNS): 92.5% (inactive) and 97.5% (inactive)
growth (SF-539 CNS): 95.2% (inactive) and 106% (inactive)
growth (UACC-257 melanoma): 62.2% (inactive)
growth (M14 melanoma): 93.8% (inactive) and 105% (inactive)

COc1cc(Nc2nc3ccccc3nc2NS(=O)(=O)c2ccc(NC(=O)c3ccc(C)c(OC)c3)cc2)cc(OC)c1
growth (NCI-H23 lung): 48.3% (inactive) and 19.8% (inactive)
growth (NCI-H226 lung): 70.8% (inactive) and 6.54% (active)
growth (NCI-H322M lung): 49.3% (inactive) and -6.86% (active)
growth (HOP-62 NSCLC): 44.1% (inactive) and -1.64% (active)
growth (NCI-H460 lung): 44.4% (inactive) and 10.5% (inactive)
growth (HOP-92 NSCLC): -26.5% (active)
growth (NCI-H522 lung): 40.9% (inactive) and 2.82% (active)
growth (786-0 renal): 69.5% (inactive) and -19.2% (active)
growth (COLO 205 colon): 66% (inactive) and -11.6% (active)
growth (DU-145 prostate): 63.2% (inactive) and 12.9% (inactive)
growth (K-562 leukemia): 63% (inactive) and 29.3% (inactive)
growth (MALME-3M melanoma): 30.7% (inactive) and -18.6% (active)
growth (MDA-MB-231 breast): 77.2% (inactive) and 13.5% (inactive)
growth (RXF 393 renal): 75.1% (inactive) and -38.8% (active)
growth (SF-268 CNS): 54.8% (inactive) and 18.2% (inactive)
growth (SF-295 CNS): 41.7% (inactive) and -32.8% (active)
growth (SF-539 CNS): 62.7% (inactive) and -35.7% (active)
growth (UACC-257 melanoma): 74.7% (inactive) and -18.8% (active)
growth (M14 melanoma): 64.1% (inactive) and 8.75% (active)

CC(C)Oc1ccc2cc(-c3nn(CC4CCNCC4)c4ncnc(N)c34)ccc2c1
growth (NCI-H23 lung): 67.3% (inactive) and 42.6% (inactive)
growth (NCI-H226 lung): 97.6% (inactive) and 63.7% (inactive)
growth (NCI-H322M lung): 89.8% (inactive) and 53.9% (inactive)
growth (HOP-62 NSCLC): 79.8% (inactive) and 53.2% (inactive)
growth (NCI-H460 lung): 102% (inactive) and 15.8% (inactive)
growth (HOP-92 NSCLC): 66.1% (inactive) and -1.47% (active)
growth (NCI-H522 lung): 87.2% (inactive) and -28% (active)
growth (786-0 renal): 89.3% (inactive) and -32.9% (active)
growth (COLO 205 colon): 74.4% (inactive) and -47.7% (active)
growth (DU-145 prostate): 107% (inactive) and 40.4% (inactive)
growth (K-562 leukemia): 43.1% (inactive) and -68.4% (active)
growth (MALME-3M melanoma): 73.7% (inactive) and -77.1% (active)
growth (MDA-MB-231 breast): 60.5% (inactive) and -42.9% (active)
growth (RXF 393 renal): 39.3% (inactive) and -73.3% (active)
growth (SF-268 CNS): 88.4% (inactive) and 1.08% (active)
growth (SF-295 CNS): 97.8% (inactive) and -54.6% (active)
growth (SF-539 CNS): 73.1% (inactive) and -83.1% (active)
growth (UACC-257 melanoma): -81.8% (active)
growth (M14 melanoma): 5.7% (active) and -84.7% (active)

Source: PubChem BioAssay (NCI)
